Shiga toxin inh = Shiga toxin inhibition. Vero cells, Shiga toxin protein synthesis inhibition reporter. inhibition, % at 38.7 µM. 290,000 compounds, 9.2% hits; in the data active = inhibition mostly above about 28%, no sharp cut-off; inactive = mostly below about 43%
LmPK inhibitor = inhibitors of Leishmania mexicana pyruvate kinase; 290,000 compounds, 0.37% hits; Q27686; purified LmPK, Kinase-Glo ATP luminescence, 1 h; Potency, µM (series often up to 57.5 µM), hits mostly inhibitors
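qHTS format; LmPK 0.1 nM; substrates PEP 0.5 mM and ADP 0.1 mM. One-hour room-temperature incubation, then coupled luciferase luminescence; 0.5 nM enzyme wells mark activation.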
CHX counter = affects cycloheximide protein synthesis inhibition readout, counter-screen. cell reporter, cycloheximide protein synthesis inhibition counterscreen. max response, %. 300,000 compounds, 12% hits; in the data active = max response mostly above about 13%, no sharp cut-off; inactive = mostly below about 14%; note: read at 38.3 µM for the half of the compounds with a filed dose
Giardia FBPA inh-1 = inhibitors of Giardia lamblia fructose-1,6-bisphosphate aldolase. A8B2U2. purified Giardia FBPA. Potency, µM (series often up to 59.6 µM), hits mostly inhibitors. 290,000 compounds, 0.71% hits. AID 2451; note: nearly all actives have a fitted effect of over 55% in size
Target sequence (A8B2U2 whole entry, looked up): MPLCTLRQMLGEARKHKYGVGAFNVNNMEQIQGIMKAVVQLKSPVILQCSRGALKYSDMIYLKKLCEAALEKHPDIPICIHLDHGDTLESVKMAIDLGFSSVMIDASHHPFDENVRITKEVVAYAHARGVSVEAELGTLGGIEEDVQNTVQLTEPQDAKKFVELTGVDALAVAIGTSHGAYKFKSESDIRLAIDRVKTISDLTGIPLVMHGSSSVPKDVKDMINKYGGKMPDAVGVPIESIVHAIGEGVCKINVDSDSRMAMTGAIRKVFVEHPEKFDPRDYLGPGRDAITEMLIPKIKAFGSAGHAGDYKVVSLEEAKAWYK
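40 nM FBPA preincubated 10 min at RT with compound (up to 57.5 uM final), then substrate plus GAPDH/TPI/NAD/arsenate coupling and diaphorase/resazurin added. Fluorescence read after 20 min at RT, 525/598 nm.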
Sm TGR block = S. mansoni TGR enzyme inhibition. Q962Y6. purified TGR, DTNB reduction, TNB absorbance 405 nm. Potency, µM (top dose mostly 114 µM), actives largely listed as inhibitors. 360,000 compounds, 3% hits. AID 485364; note: nearly all actives have a fitted effect of over 60% in size
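TGR 20 nM + NADPH 100 uM (dispensed conc.), cpd preinc 15 min RT; start with NADPH (500 uM addition) then DTNB (15 mM addition). Kinetic TNB absorbance, 405 nm filter. Four-parameter Hill fit across titration.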
Tb PYK inh = blocks Trypanosoma brucei pyruvate kinase; Q57TT1; TbPYK enzyme, Kinase-Glo Plus ATP luminescence, 45 min; Potency, µM (series often up to 76.8 µM), usual class: inhibitors; 410,000 compounds, 0.12% hits; AID 624173; note: nearly all actives have a fitted effect of over 50% in size
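Screened from lowest to highest concentration, compounds were pinned into TbPYK/substrate mixtures, and ADP (130 uM final) was added. Plates sat at room temperature for 45 min prior to Kinase-Glo Plus detection by luminescence.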
Giardia growth = blocks growth of Giardia lamblia trophozoites; shares compounds with Giardia FBPA inh-1; Potency, µM (top dose mostly 57.5 µM), actives largely listed as inhibitors; 1,500 compounds, 5% hits; Giardia lamblia trophozoite growth inhibition;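 note: trophozoites exposed to compound for 48 h at 37 °C; nearly all actives have a fitted effect of over 70% in size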
Mammal cell tox = mammalian cytotoxicity of Giardia aldolase inhibitor hits. 1,500 compounds, 4% hits. Potency, µM (highest dose often 57.5 µM), hits mostly inhibitors. shares compounds with Giardia FBPA inh-1. AID 2786. mammalian cell viability counter-screen, qHTS;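 note: Chinese hamster ovary cells used as mammalian cytotoxicity surrogate; viability measured as cellular ATP by luminescence; compound exposure lasted 48 h before reading; nearly all actives have a fitted effect of over 60% in size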
Giardia FBPA inh-2 = confirmation of Giardia fructose-bisphosphate aldolase inhibitors; shares compounds with Giardia FBPA inh-1; purified Giardia aldolase enzyme activity, qHTS; Potency, µM (highest dose often 57.5 µM), actives largely listed as inhibitors; 1,500 compounds, 5% hits; note: nearly all actives have a fitted effect of over 45% in size
Rabbit FBPA inh = rabbit FBP aldolase inhibition by Giardia aldolase hits | shares compounds with Giardia FBPA inh-1 | Rabbit muscle FBPA enzyme inhibition, selectivity counter-screen | Potency, µM (titrated, usually from 57.5 µM), actives largely listed as inhibitors | 1,500 compounds, 4% hits | AID 2794; note: nearly all actives have a fitted effect of over 60% in size
GAPDH coupling = counter-screen for Giardia aldolase inhibitors: GAPDH coupling enzyme; 1,500 compounds, 6% hits; shares compounds with Giardia FBPA inh-1; GAPDH coupling enzyme counterscreen, biochemical, qHTS; AID 2795; Potency, µM (series often up to 57.5 µM), hits mostly inhibitors; note: nearly all actives have a fitted effect of over 55% in size
Of the large screens only hits and unclear results are named; the others gave an inactive call (follow-up assays come after a bar, where shown); [ ] = another dose, or the depositor's remark. This excerpt belongs to a sample that is enriched for hits. Unless noted, calls come from the whole dose curve; as a rule, active = well fitted curve in the direction sought with a large enough effect; inconclusive = small, poorly fitted or top-dose-only effect, or another doubt; inactive = no such curve, though single readings can be large; an effect the other way counts as inactive or inconclusive.

S=c1[nH]nc(-c2ccccn2)n1/N=C/c1c(Cl)cccc1Cl	Giardia FBPA inh-1 6.3µM | Giardia growth inactive | Mammal cell tox inactive | Giardia FBPA inh-2 inactive | Rabbit FBPA inh inactive | GAPDH coupling inactive
CCN1CCN(c2cc(C)c3cc(NC(=O)c4cc(Br)ccc4Cl)ccc3n2)CC1	none (no result: Shiga toxin inh, LmPK inhibitor, CHX counter, Giardia FBPA inh-1)
CC(/C=N/NC(=O)c1ccccn1)=C\c1ccco1	Shiga toxin inh 94, LmPK inhibitor 25µM, CHX counter 33, Giardia FBPA inh-1 20µM, Sm TGR block 35µM | Giardia growth inconclusive | Mammal cell tox 25µM | Giardia FBPA inh-2 inconclusive | Rabbit FBPA inh inactive | GAPDH coupling inconclusive
Cc1oc(/N=C/c2ccccc2)c(C#N)c1C	none
Cc1ccc2c(CC(=O)Nc3nnc(C(C)C)s3)coc2c1C	none (no result: Shiga toxin inh, LmPK inhibitor, CHX counter, Giardia FBPA inh-1)
Cn1c(SCC(=O)c2ccc3c(c2)NC(=O)CO3)nc2ccccc21	none (no result: Sm TGR block)
COc1ccc(Cc2nnc(Nc3ccc(C)cc3)o2)cc1OC	none
CCc1ccc(Nc2nc3ccccc3c3nnc(C)n23)cc1	none (no result: Shiga toxin inh, LmPK inhibitor, CHX counter, Giardia FBPA inh-1)
N#Cc1c(C#N)c(O)c2ccccc2c1O	Giardia FBPA inh-1 20µM, Sm TGR block inconclusive, Tb PYK inh inconclusive | Giardia growth inconclusive | Mammal cell tox inactive | Giardia FBPA inh-2 inconclusive | Rabbit FBPA inh inconclusive | GAPDH coupling inconclusive
O=C(CSc1cccc[n+]1[O-])Nc1ccccc1Oc1ccccc1	Giardia FBPA inh-1 6.29µM | Giardia growth inactive | Mammal cell tox 20µM | Giardia FBPA inh-2 inactive | Rabbit FBPA inh inactive | GAPDH coupling inactive
C=CCn1c(O)c(C(CC)=NCc2cccnc2)c(=O)[nH]c1=O	none
O=C(Cc1cccc(NC(=O)C2CCN(S(=O)(=O)c3cccc([N+](=O)[O-])c3)CC2)c1)Nc1cccc(C(=O)N2CCCCC2)c1	none (no result: Shiga toxin inh, LmPK inhibitor, CHX counter, Giardia FBPA inh-1, Sm TGR block)
COc1ccc(OC)c(NC(=O)C2C3CCC(C3=C(C)C)C2C(=O)O)c1 (stereo not drawn)	Giardia FBPA inh-1 3.55µM | Giardia growth inactive | Mammal cell tox inactive | Giardia FBPA inh-2 inconclusive | Rabbit FBPA inh inconclusive | GAPDH coupling inconclusive
